TLR4-MyD88 BLA = blocks binding of human TLR4 to MyD88. O00206+Q99836. HeLa CL3-4 TLR4/MyD88 BLA complementation, FRET ratio. inhibition, % at 8.4 µM. 0.18% of 200,000 active; in the data active = inhibition above about 25%;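 also: 0% = vehicle and 100% = reference inhibitor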
IDE inh = inhibitors of human insulin-degrading enzyme in cells; P14735; HEK cells, FAbetaB cleavage, fluorescence polarization; inhibition, % at 5.59 µM; 0.41% of 320,000 active; AID 434962;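 active = percent inhibition above the average of all tested compounds plus 3 SD, set per screening campaign, cut at about 16% in these data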;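 also: IDE supplied by intact live HEK cells; FP after avidin binding of uncleaved biotin substrate so inhibition keeps polarization high; 0% = DMSO wells and 100% = 60 µM reference IDE inhibitor Ii1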
TLR9-MyD88 inh = inhibitors of human TLR9-MyD88 binding | Q9NR96+Q99836 | CHO BLA complementation TLR9-MyD88, CCF4 FRET ratio | inhibition, % at 4.98 µM | 0.21% of 340,000 active | AID 504734;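 active = inhibition above the mean over all tested compounds plus 3 SD, cut at about 21% in these data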;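 also: 0% = DMSO only wells and 100% = clavulanate BLA inhibitor control wells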
NOD2 RIPK2 PPI = inhibitors of human NOD2-RIPK2 interaction; inhibition, % at 4.98 µM; O43353; 0.38% of 360,000 active; CHO BLA complementation NOD2-RIPK2, CCF4 ratio; AID 624267; in the data active = inhibition above about 21%;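 also: 0% = vehicle only and 100% = reference blocker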
IDE cell activ = boosts human insulin-degrading enzyme activity in HEK cells. P14735. FAbeta-B cleavage, fluorescence polarization; 0% vehicle, 100% cell-free pure enzyme wells. activation, % at 5.96 µM. 0.073% of 340,000 active. AID 493087;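 active = activation above the mean of all tested compounds plus 3 SD, set per screening campaign, cut at about 17% in these data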
TLR9-MyD88 conf = confirmation of human TLR9-MyD88 binding inhibitors | shares compounds with TLR9-MyD88 inh | CHO TLR9/MyD88 BLA complementation, CCF4 FRET ratio | inhibition, % at 4.98 µM | 51% of 680 active | AID 540250;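 active = mean inhibition across three repeats above about 21% taken from the earlier screen, limit read from the data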;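 also: blue over green emission ratio reports constitutive TLR9 MyD88 association via BLA complementation; 0% = DMSO vehicle wells and 100% = clavulanate BLA inhibitor wells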
BLA counter-1 = non-selective beta-lactamase inhibitors in TLR9-MyD88 counter-screen | shares compounds with TLR9-MyD88 inh | CHO-BLA cells, CCF4 FRET ratio, BLA reporter | inhibition, % at 4.98 µM | 7% of 680 active;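 active = mean inhibition above a 50% cutoff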;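 also: counterscreen of TLR9-MyD88 hits on CMV-driven BLA in CHO-K1 cells; 0% = DMSO alone and 100% = clavulanate blocking BLA; higher means less blue over green ratio so more BLA blockade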
TLR9 CHO tox = CHO cell toxicity counter-screen for TLR9-MyD88 inhibitors. shares compounds with TLR9-MyD88 inh. TLR9-MyD88 CHO cells cytotoxicity, luminescence. inhibition, % at 4.98 µM. 39% of 680 active. AID 588336; in the data active = inhibition above about 11%
NOD2-RIPK2 conf = confirmation of human NOD2-RIPK2 interaction inhibitors; inhibition, % at 4.98 µM; CHO cells, NOD2-RIPK2 BLA complementation, CCF4 FRET; 70% of 1,200 active; shares compounds with NOD2 RIPK2 PPI; AID 624370;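 active = mean inhibition across replicates above a set limit taken from the earlier primary screen, cut at about 21% in these data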;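 also: 0% = DMSO-only wells and the high end = clavulanate BLA-blocked wells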
BLA counter-2 = NOD2-RIPK2 counterscreen BLA reporter activity; CHO BLA reporter, CCF4 FRET ratio; 57% of 1,200 active; inhibition, % at 4.98 µM; shares compounds with NOD2 RIPK2 PPI;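 active = mean inhibition above the low-control mean inhibition plus three low-control SD, cut at about 11% in these data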;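 also: 0% = DMSO only wells and 100% = clavulanate high control wells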
Starred values were filed as active, the others as inactive; x = no result given. Compounds with a hit are over-represented: about 0.87% of the library has one in this group of screens.

SMILES	TLR4-MyD88 BLA	IDE inh	TLR9-MyD88 inh	NOD2 RIPK2 PPI	IDE cell activ	TLR9-MyD88 conf	BLA counter-1	TLR9 CHO tox	NOD2-RIPK2 conf	BLA counter-2
CCCCc1c(-c2cccc(Cl)c2)ncn1CCc1ccccc1OC	x	x	x	-10	x	x	x	x	x	x
COc1ccc(C2C=C(c3ccc(C)cc3)Nc3ncnn32)cc1 (configuration not stated)	19	x	41*	52*	-3	-2	1	-1	11	10
CC(C)[C@H](NC(=O)OC(C)(C)C)c1nnc(S(=O)(=O)Cc2c(F)cccc2Cl)o1	x	1	16	69*	1	x	x	x	70*	10
COc1ccccc1N(C(C)=O)C1=C(Cl)C(=O)c2ccccc2C1=O	x	x	65*	90*	x	86*	23	102*	96*	51*
O=C(Sc1cccc2cccnc12)c1ccccc1Br	x	10	24*	39*	3	22*	15	98*	41*	17*
CCN(CC)c1ccc(/C=C/c2cc(-c3ccccc3)c3ccccc3n2)cc1	x	5	55*	69*	-6	70*	80*	5	80*	86*
O=C1N/C(=C/c2ccc(N3CCOCC3)o2)C(=O)N1c1cccc(Cl)c1	11	5	11	33*	-1	x	x	x	22*	9
CCC1=C(CC2NCCc3ccccc32)CC2c3cc(OC)c(OC)cc3CCN2C1 (configuration not stated)	x	x	2	16	1	x	x	x	x	x
COc1ccc(S(=O)(=O)N2CCC(C(N)=O)CC2)cc1C(=O)N1CCCCCC1	x	0	4	-8	-4	x	x	x	x	x
CCN(CC)c1ccc(C(=C2C=CC(=[N+](CC)CC)C=C2)c2ccccc2)cc1	x	x	53*	41*	-10	83*	18	101*	32*	22*
CCCCNC(=O)COC(=O)c1ccc(N(C)C)cc1	4	2	-7	-8	0	x	x	x	x	x
O=C(NCc1ccco1)c1cccc(-c2ccc3nccn3c2)c1	x	x	x	5	x	x	x	x	x	x
CS(=O)(=O)c1nc(-c2ccc(F)cc2)cc(C(F)(F)F)n1	15	x	40*	62*	0	35*	8	97*	62*	12*
CCNC(=O)C1CCCN(Cc2ccc3ccccc3c2Br)CC1 (configuration not stated)	x	x	x	3	x	x	x	x	x	x
CCC1(O)C(=O)OCc2c1cc1n(c2=O)Cc2cc3cc(O)ccc3nc2-1 (configuration not stated)	x	x	29*	26*	6	19	20	63*	42*	33*
O=C(Nc1ccccc1Cl)c1ccc(-n2cccn2)c([N+](=O)[O-])c1	9	6	4	-8	-4	x	x	x	x	x
COc1ccc(/C=N/Nc2ccc([N+](=O)[O-])cc2)cc1O	x	3	37*	28*	-2	28*	24	10	43*	47*
O=C(Nc1cccc(Br)c1)Oc1cccc2cccnc12	x	x	x	-6	x	x	x	x	x	x
COc1ccc(OC)c(C=Cc2ccc([N+](=O)[O-])cc2)c1	x	x	34*	43*	x	26*	27	7	46*	53*
Cc1ccc2sc(NNC(=O)c3cc(-c4cccs4)nc4ccccc34)nc2c1C	-3	0	x	x	x	x	x	x	x	x
